# Laboratory results as given in the supplement of paper PMC4466140.
# Experiments:
# Assay in all cases: SPOT peptide array binding signal intensity (averaged, normalized) (arbitrary units (background-subtracted, floor 0; scale differs between SH3 domains)); higher = stronger binding of the SH3 domain to the peptide
# AgAbp1 = target: AgAbp1
# Procedure, shortened: (§1)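 GST-SH3 fusions from four yeast species, purified on glutathione Sepharose, were incubated at 10 μg/ml overnight at 4°C on membranes of synthetic 15-mer peptides in which cysteines were replaced with serines. Binding signal is the normalized, background-subtracted spot intensity averaged over replicates, in domain-specific arbitrary units.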
# AgBbc1 = target: AgBbc1
# Procedure, shortened: as §1
# AgBem1-D1 = target: AgBem1-D1
# Procedure, shortened: as §1
# AgBzz1-D1 = target: AgBzz1-D1
# Procedure, shortened: as §1
# AgBzz1-D2 = target: AgBzz1-D2
# Procedure, shortened: as §1
# AgCyk3 = target: AgCyk3
# Procedure, shortened: as §1
# AgFus1 = target: AgFus1
# Procedure, shortened: as §1
# AgHof1 = target: AgHof1
# Procedure, shortened: as §1
# AgHse1 = target: AgHse1
# Procedure, shortened: as §1
# AgLsb1 = target: AgLsb1
# Procedure, shortened: as §1
# AgLsb4 = target: AgLsb4
# Procedure, shortened: as §1
# AgMyo5 = target: AgMyo5
# Procedure, shortened: as §1
# AgNbp2 = target: AgNbp2
# Procedure, shortened: as §1
# AgRvs167 = target: AgRvs167
# Procedure, shortened: as §1
# AgSho1 = target: AgSho1
# Procedure, shortened: as §1
# AgSla1-D1-D2 = target: AgSla1-D1-D2
# Procedure, shortened: as §1
# AgSla1-D3 = target: AgSla1-D3
# Procedure, shortened: as §1
# CaAbp1-D1 = target: CaAbp1-D1
# Procedure, shortened: as §1
# CaAbp1-D2 = target: CaAbp1-D2
# Procedure, shortened: as §1
# CaBbc1 = target: CaBbc1
# Procedure, shortened: as §1
# CaBem1-D1 = target: CaBem1-D1
# Procedure, shortened: as §1
# CaBzz1-D1 = target: CaBzz1-D1
# Procedure, shortened: as §1
# CaBzz1-D2 = target: CaBzz1-D2
# Procedure, shortened: as §1
# CaCyk3 = target: CaCyk3
# Procedure, shortened: as §1
# CaFus1 = target: CaFus1
# Procedure, shortened: as §1
# CaHof1 = target: CaHof1
# Procedure, shortened: as §1
# CaHse1 = target: CaHse1
# Procedure, shortened: as §1
# CaLsb1 = target: CaLsb1
# Procedure, shortened: as §1
# CaLsb4 = target: CaLsb4
# Procedure, shortened: as §1
# CaMyo5 = target: CaMyo5
# Procedure, shortened: as §1
# CaNbp2 = target: CaNbp2
# Procedure, shortened: as §1
# CaRvs167 = target: CaRvs167
# Procedure, shortened: as §1
# CaRvs167-3 = target: CaRvs167-3
# Procedure, shortened: as §1
# CaSho1 = target: CaSho1
# Procedure, shortened: as §1
# CaSla1-D1-D2 = target: CaSla1-D1-D2
# Procedure, shortened: as §1
# CaSla1-D3 = target: CaSla1-D3
# Procedure, shortened: as §1
# ScAbp1 = target: ScAbp1
# Procedure, shortened: as §1
# ScBbc1 = target: ScBbc1
# Procedure, shortened: as §1
# ScBem1-D1 = target: ScBem1-D1
# Procedure, shortened: as §1
# ScBzz1-D1 = target: ScBzz1-D1
# Procedure, shortened: as §1
# ScBzz1-D2 = target: ScBzz1-D2
# Procedure, shortened: as §1
# ScCyk3 = target: ScCyk3
# Procedure, shortened: as §1
# ScFus1 = target: ScFus1
# Procedure, shortened: as §1
# ScHof1 = target: ScHof1
# Procedure, shortened: as §1
# ScHse1 = target: ScHse1
# Procedure, shortened: as §1
# ScLsb1 = target: ScLsb1
# Procedure, shortened: as §1
# ScLsb2 = target: ScLsb2
# Procedure, shortened: as §1
# ScLsb3 = target: ScLsb3
# Procedure, shortened: as §1
# ScLsb4 = target: ScLsb4
# Procedure, shortened: as §1
# ScMyo3 = target: ScMyo3
# Procedure, shortened: as §1
# ScMyo5 = target: ScMyo5
# Procedure, shortened: as §1
# ScNbp2 = target: ScNbp2
# Procedure, shortened: as §1
# ScPex13 = target: ScPex13
# Procedure, shortened: as §1
# ScRvs167 = target: ScRvs167
# Procedure, shortened: as §1
# ScSho1 = target: ScSho1
# Procedure, shortened: as §1
# ScSla1-D1-D2 = target: ScSla1-D1-D2
# Procedure, shortened: as §1
# ScSla1-D3 = target: ScSla1-D3
# Procedure, shortened: as §1
# SpAbp1-D1 = target: SpAbp1-D1
# Procedure, shortened: as §1
# SpBbc1 = target: SpBbc1
# Procedure, shortened: as §1
# SpBzz1-D1 = target: SpBzz1-D1
# Procedure, shortened: as §1
# SpBzz1-D2 = target: SpBzz1-D2
# Procedure, shortened: as §1
# SpCyk3 = target: SpCyk3
# Procedure, shortened: as §1
# SpHof1 = target: SpHof1
# Procedure, shortened: as §1
# SpHof1-2 = target: SpHof1-2
# Procedure, shortened: as §1
# SpHof1-3 = target: SpHof1-3
# Procedure, shortened: as §1
# SpHse1 = target: SpHse1
# Procedure, shortened: as §1
# SpLsb1 = target: SpLsb1
# Procedure, shortened: as §1
# SpLsb4 = target: SpLsb4
# Procedure, shortened: as §1
# SpMyo1 = target: SpMyo1
# Procedure, shortened: as §1
# SpNbp2 = target: SpNbp2
# Procedure, shortened: as §1
# SpPex13 = target: SpPex13
# Procedure, shortened: as §1
# SpRvs167 = target: SpRvs167
# Procedure, shortened: as §1
# SpSla1-D1-D2 = target: SpSla1-D1-D2
# Procedure, shortened: as §1
# SpSla1-D3 = target: SpSla1-D3
# Procedure, shortened: as §1
binder,measurement,setting,value
VNIPSPSSSPPPIPK,SPOT peptide array binding signal intensity,AgAbp1,8
same,SPOT peptide array binding signal intensity,AgBbc1,≤ 0
same,SPOT peptide array binding signal intensity,AgBem1-D1,28
same,SPOT peptide array binding signal intensity,AgBzz1-D1,≤ 0
same,SPOT peptide array binding signal intensity,AgBzz1-D2,5
same,SPOT peptide array binding signal intensity,AgCyk3,0.5
same,SPOT peptide array binding signal intensity,AgFus1,0.5
same,SPOT peptide array binding signal intensity,AgHof1,≤ 0
same,SPOT peptide array binding signal intensity,AgHse1,20.5
same,SPOT peptide array binding signal intensity,AgLsb1,≤ 0
same,SPOT peptide array binding signal intensity,AgLsb4,≤ 0
same,SPOT peptide array binding signal intensity,AgMyo5,2570
same,SPOT peptide array binding signal intensity,AgNbp2,≤ 0
same,SPOT peptide array binding signal intensity,AgRvs167,0.5
same,SPOT peptide array binding signal intensity,AgSho1,≤ 0
same,SPOT peptide array binding signal intensity,AgSla1-D1-D2,8
same,SPOT peptide array binding signal intensity,AgSla1-D3,≤ 0
same,SPOT peptide array binding signal intensity,CaAbp1-D1,5
same,SPOT peptide array binding signal intensity,CaAbp1-D2,9
same,SPOT peptide array binding signal intensity,CaBbc1,≤ 0
same,SPOT peptide array binding signal intensity,CaBem1-D1,10
same,SPOT peptide array binding signal intensity,CaBzz1-D1,34
same,SPOT peptide array binding signal intensity,CaBzz1-D2,4.75
same,SPOT peptide array binding signal intensity,CaCyk3,≤ 0
same,SPOT peptide array binding signal intensity,CaFus1,47.5
same,SPOT peptide array binding signal intensity,CaHof1,0.5
same,SPOT peptide array binding signal intensity,CaHse1,≤ 0
same,SPOT peptide array binding signal intensity,CaLsb1,≤ 0
same,SPOT peptide array binding signal intensity,CaLsb4,≤ 0
same,SPOT peptide array binding signal intensity,CaMyo5,1400
same,SPOT peptide array binding signal intensity,CaNbp2,19.5
same,SPOT peptide array binding signal intensity,CaRvs167,≤ 0
same,SPOT peptide array binding signal intensity,CaRvs167-3,2.25
same,SPOT peptide array binding signal intensity,CaSho1,2
same,SPOT peptide array binding signal intensity,CaSla1-D1-D2,≤ 0
same,SPOT peptide array binding signal intensity,CaSla1-D3,1.25
same,SPOT peptide array binding signal intensity,ScAbp1,≤ 0
same,SPOT peptide array binding signal intensity,ScBbc1,1
same,SPOT peptide array binding signal intensity,ScBem1-D1,≤ 0
same,SPOT peptide array binding signal intensity,ScBzz1-D1,≤ 0
same,SPOT peptide array binding signal intensity,ScBzz1-D2,6
same,SPOT peptide array binding signal intensity,ScCyk3,≤ 0
same,SPOT peptide array binding signal intensity,ScFus1,≤ 0
same,SPOT peptide array binding signal intensity,ScHof1,≤ 0
same,SPOT peptide array binding signal intensity,ScHse1,35
same,SPOT peptide array binding signal intensity,ScLsb1,≤ 0
same,SPOT peptide array binding signal intensity,ScLsb2,≤ 0
same,SPOT peptide array binding signal intensity,ScLsb3,≤ 0
same,SPOT peptide array binding signal intensity,ScLsb4,≤ 0
same,SPOT peptide array binding signal intensity,ScMyo3,3090
same,SPOT peptide array binding signal intensity,ScMyo5,2780
same,SPOT peptide array binding signal intensity,ScNbp2,6
same,SPOT peptide array binding signal intensity,ScPex13,≤ 0
same,SPOT peptide array binding signal intensity,ScRvs167,≤ 0
same,SPOT peptide array binding signal intensity,ScSho1,1.5
same,SPOT peptide array binding signal intensity,ScSla1-D1-D2,2.5
same,SPOT peptide array binding signal intensity,ScSla1-D3,≤ 0
same,SPOT peptide array binding signal intensity,SpAbp1-D1,1
same,SPOT peptide array binding signal intensity,SpBbc1,≤ 0
same,SPOT peptide array binding signal intensity,SpBzz1-D1,80.5
same,SPOT peptide array binding signal intensity,SpBzz1-D2,≤ 0
same,SPOT peptide array binding signal intensity,SpCyk3,1
same,SPOT peptide array binding signal intensity,SpHof1,≤ 0
same,SPOT peptide array binding signal intensity,SpHof1-2,≤ 0
same,SPOT peptide array binding signal intensity,SpHof1-3,≤ 0
same,SPOT peptide array binding signal intensity,SpHse1,43
same,SPOT peptide array binding signal intensity,SpLsb1,≤ 0
same,SPOT peptide array binding signal intensity,SpLsb4,≤ 0
same,SPOT peptide array binding signal intensity,SpMyo1,1720
same,SPOT peptide array binding signal intensity,SpNbp2,≤ 0
same,SPOT peptide array binding signal intensity,SpPex13,1.5
same,SPOT peptide array binding signal intensity,SpRvs167,≤ 0
same,SPOT peptide array binding signal intensity,SpSla1-D1-D2,2
same,SPOT peptide array binding signal intensity,SpSla1-D3,2
